Test results published in PubChem BioAssay AID1671192 (National Center for Advancing Translational Sciences (NCATS), 2021).
Inconclusive results are not listed. Active and inactive are the calls of the source. The call rests on the fitted dose curve; in most records, active means well fitted curve in the direction sought with a large enough effect; inconclusive means small, poorly fitted or top-dose-only effect, or another doubt; inactive means no such curve, though single readings can be large or run the other way.

Each compound was assayed against Polyunsaturated fatty acid lipoxygenase ALOX15 (Homo sapiens) (UniProt P16050) (assay: Counterscreen qHTS for inhibitors of human arachidonate 12S-lipoxygenase (ALOX12): ALOX15 Assay). Details: purified ALOX15 enzyme activity; series mostly up to 110 µM; activity change, negative = inhibition: at the top concentration.
Polyunsaturated fatty acid lipoxygenase ALOX15 (Homo sapiens), sequence (P16050 whole entry, looked up): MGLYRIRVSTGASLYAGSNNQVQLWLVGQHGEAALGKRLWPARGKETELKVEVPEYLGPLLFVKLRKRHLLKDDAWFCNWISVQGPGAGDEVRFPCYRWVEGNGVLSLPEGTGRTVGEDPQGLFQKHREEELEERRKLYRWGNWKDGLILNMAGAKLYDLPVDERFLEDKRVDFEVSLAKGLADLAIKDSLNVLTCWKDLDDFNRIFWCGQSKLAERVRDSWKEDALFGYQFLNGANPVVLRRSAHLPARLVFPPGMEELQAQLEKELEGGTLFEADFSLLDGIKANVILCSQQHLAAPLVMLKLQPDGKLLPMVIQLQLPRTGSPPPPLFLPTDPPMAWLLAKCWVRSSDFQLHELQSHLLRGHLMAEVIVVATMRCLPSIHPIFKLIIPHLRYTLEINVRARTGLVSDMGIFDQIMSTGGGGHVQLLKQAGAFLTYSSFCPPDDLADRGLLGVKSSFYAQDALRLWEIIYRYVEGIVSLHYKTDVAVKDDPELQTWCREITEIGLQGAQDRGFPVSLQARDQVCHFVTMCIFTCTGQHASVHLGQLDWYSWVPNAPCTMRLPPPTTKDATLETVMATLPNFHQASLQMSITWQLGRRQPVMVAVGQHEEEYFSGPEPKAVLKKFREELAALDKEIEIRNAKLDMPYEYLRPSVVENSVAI
How it was run: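 Xylenol orange–ferric complex formation, read as the 573 nm to 405 nm absorbance ratio, tracks product from 50 uM arachidonic acid turned over for 30 min at RT. Enzyme is 40 nM ALOX15, pH 7.5 HEPES buffer, compound-preincubated 15 min.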
Further: 0% is about no effect.

| Compound | activity change, negative = inhibition |
| --- | --- |
| O=Cc1cccc(-c2cncc(C(=O)O)c2)c1 | -14.3% [at 146 µM] (inactive) |
| CC(=O)NCCCC(=O)N1CCOC2(CCN(C(=O)CCCN)CC2)C1 | -31.6% (inactive) |
| CN1CC(=O)N(C2CCNCC2)Cc2c(NCC3CCCCC3)ncnc21 | -28.9% (inactive) |
| CN1CC(=O)N(C2CCCNCC2)Cc2c(NCCO)ncnc21 (stereo not drawn) | -9.22% [at 146 µM] (inactive) |
| O=C(NC1CCCC1)c1cc(C2CC2)nc2onc(C3CCCN3)c12 (stereo not drawn) | -4.93% [at 146 µM] (inactive) |
| NCc1ccccc1-c1cc(C(F)(F)F)ccc1Cl | -8.37% [at 146 µM] (inactive) |
| Cn1nc(C2CCCN2)c2c(C(=O)NCc3ccc(F)cc3)cc(C3CC3)nc21 (stereo not drawn) | -22.9% (inactive) |
| CCOCCNc1ncnc2c1CN(C1CCNCC1)C(=O)CN2C | -12.2% (inactive) |
| FC(F)(F)c1cccc(C2=NOC3(CCN(Cc4ccsc4)C3)C2)c1 (stereo not drawn) | -6.94% (inactive) |
| COc1ccc(CNc2ncnc3c2CN(C2CCNCC2)C(=O)CN3C)cc1 | -36.3% (inactive) |
| CNC1CCOc2ccccc21 (stereo not drawn) | -17.1% [at 146 µM] (inactive) |
| O=C1NCc2ccccc2CC12CCN(Cc1cccc(F)c1F)C2 (stereo not drawn) | -14.8% [at 146 µM] (inactive) |
| Cc1cc(C(=O)NC2CC2)c2c(C3CCNCC3)noc2n1 | -15.2% [at 146 µM] (inactive) |
| O=C(C1CCCC1)N1CC2(CCN(Cc3ccc(Cl)cc3)C2)Cc2ccccc21 (stereo not drawn) | -17.1% (inactive) |
| O=C1NCCN1C1CCN(Cc2ccc(F)cc2)CC1 | -7.78% [at 146 µM] (inactive) |
| CN1CC(=O)N(C2CCCNCC2)Cc2c(NCC(C)(C)C)ncnc21 (stereo not drawn) | 12.5% (inactive) |
| COc1ccc(-c2nc(C3CC3)nc3c2CN(C(=O)c2ccccc2)CC3)cc1 | 3.82% (inactive) |
| CCC(=O)N1Cc2ccccc2CC2(CCN(Cc3ccncc3)CC2)C1 | -9.79% (inactive) |
| CC(=O)N1CCC2(CC1)CN(C(=O)Cc1csc(N)n1)Cc1ccccc1O2 | -4.11% (inactive) |

| Compound | activity change, negative = inhibition |
| --- | --- |
| COc1ccccc1-c1cccc(CN)c1 | 18.8% [at 233 µM] (inactive) |
| CCN1CCCC12Cc1ccccc1CN([S+](C)(=O)[O-])C2 (stereo not drawn) | 17.5% [at 146 µM] (inactive) |
| c1ccc2c(CN3CC(Oc4ccc5c(c4)OCO5)C3)cccc2c1 | -20.3% (inactive) |
| CC(C)OCCCNc1ncnc2c1CN(C1CCNC1)C(=O)CN2C (stereo not drawn) | -18% (inactive) |
| CNCc1ccccc1Cl | -2.81% [at 233 µM] (inactive) |
| CN1CC(=O)N(C2CCCNC2)Cc2c(NCC(C)(C)C)ncnc21 (stereo not drawn) | -8.17% (inactive) |
| COc1cccc(-c2ccc(CN3C4CCC3CN(C(=O)Nc3ccccc3F)C4)cc2)c1 | -19% (inactive) |
| Cc1ccc(CN2CCC3(Cc4ccccc4CNC3=O)C2)cc1 (stereo not drawn) | -27.6% [at 146 µM] (inactive) |
| c1cc(NCCN2CCCC2)ccn1 | -9.88% [at 233 µM] (inactive) |
| COc1ccccc1CNc1ncnc2c1CN(C1CCCNC1)C(=O)CN2C (stereo not drawn) | -12.3% (inactive) |
| CCN1CCCCC12Cc1ccccc1CN(S(=O)(=O)c1ccccc1)C2 (stereo not drawn) | 0.95% (inactive) |
| CC(=O)NCCC(=O)N1Cc2ccccc2CC2(CCN(CC3CCNC3)CC2)C1 (stereo not drawn) | 11% (inactive) |
| Cc1ccc(C(=O)N2CCc3nc(C4CC4)nc(-c4ccc(Cl)cc4)c3C2)cc1 | -24.7% (inactive) |
| COc1ccc(-c2nc(C3CC3)nc3c2CN([S+](=O)([O-])c2ccccc2)CC3)cc1 | 0.186% (inactive) |
| O=C(c1ccccn1)N1CCn2c(nn(-c3ccc(Cl)cc3)c2=O)C1 | -10.8% (inactive) |
| CCN(c1ccc2c(c1)OCO2)C1CN(C(=O)OC(C)(C)C)C1 | -26.4% [at 146 µM] (inactive) |
| CC(=O)NCCC(=O)N1Cc2ccccc2CC2(CCCCN2CC2CCNC2)C1 (stereo not drawn) | -25.7% (inactive) |
| O=C(NC1CC1)c1cc(C2CC2)nc2onc(C3CCNCC3)c12 | -21.6% [at 146 µM] (inactive) |
| COCCCNC(=O)c1cc(C2CC2)nc2c1c(C1CCCN1)nn2-c1ccccc1 (stereo not drawn) | 0.477% (inactive) |
